Measured values published in the supplement of paper PMC10981050.
Where “and” joins values, the source holds several entries; their conditions need not be identical. Identical values can stand only once. Counter-ions that a name gives are not always drawn.

How the values were obtained:
Test in all cases: cell viability relative to vehicle control; higher = less cytotoxic
Conditions in all cases: 10 µM
K562 = system: K562
Outline: (§1)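 After removal of identity-inconsistent compounds, the Selleck bioactive, kinase and epigenetic probe libraries were screened on CRISPR-edited mutant clones and isogenic wild-type clones of four leukaemia lines. Plates were 384-well, each well holding 2000 cells in 50 µL medium and receiving a single 10 µM acoustically dispensed dose. CellTiter-Glo luminescence was read 48 h later, after the supernatant was taken off. Genedata Screener was used to express viability as percent of the on-plate vehicle control.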

MARIMO = system: MARIMO
Outline: as §1

MOLM14 = system: MOLM14
Outline: as §1

OCI-AML2 = system: OCI-AML2
Outline: as §1

SMILES	cell viability (K562; SRSF2 genotype: SRSF2 P95H/wt)	cell viability (K562; SRSF2 genotype: SRSF2 wt/wt) [%]	cell viability (MARIMO; SRSF2 genotype: SRSF2 P95H/wt) [%]	cell viability (MARIMO; SRSF2 genotype: SRSF2 wt/wt) [%]	cell viability (MOLM14; SRSF2 genotype: SRSF2 P95H/wt) [%]	cell viability (MOLM14; SRSF2 genotype: SRSF2 wt/wt) [%]	cell viability (OCI-AML2; SRSF2 genotype: P95H/wt) [%]	cell viability (OCI-AML2; SRSF2 genotype: wt/wt) [%]
CN(C)CCC=C1c2ccccc2C(C)(C)c2ccccc21 [Melitracen hydrochloride]	68.2% and 69.9%	82.3	62.9	69.7	63.8	77.6	61.3	65.3
CC1(C)CC[C@]2(C(=O)O)CC[C@]3(C)C(=CC[C@@H]4[C@@]5(C)CC[C@H](O)[C@@](C)(CO)[C@@H]5CC[C@]43C)[C@@H]2C1 [Hederagenin]	103% and 102%	97.1	98.4	112	106	105	120	107
CN1CCN(c2ccc(C(=O)Nc3n[nH]c4ccc(Cc5cc(F)cc(F)c5)cc34)c(NC3CCOCC3)c2)CC1 [Entrectinib (RXDX-101)]	0.53% and 0.51%	0.41	0.56	2.11	0.29	0.28	0.22	0.35
C#Cc1cccc(Nc2ncnc3cc(OC)c(OCCCCCCC(=O)NO)cc23)c1	1.25% and 12.2%	3.12	9.16	8.09	1.03	0.53	1.68	2.66
CNCc1ccc(C)c(NC(=O)c2ccc(Nc3nc(-c4ccccc4)c4ccccc4n3)cc2)c1	0.99% and 1.39%	1.34	0.68	0.61	0.42	0.52	0.4	0.57
CC1=C(CC(=O)O)c2cc(F)ccc2/C1=C\c1ccc([S+](C)[O-])cc1 (stereo not given) [Sulindac (Clinoril)]	109% and 99.8%	96.8	88.6	112	92.5	100	94.2	102
CC(C)Cc1ccc([C@@H](C)C(=O)NS(C)(=O)=O)cc1 [Reparixin (Repertaxin)]	102% and 97.5%	98.4	97.6	99.2	95.7	98.4	93.3	105
C=C[C@]1(C)C[C@@H](OC(=O)CSC(C)(C)CNC(=O)[C@H](N)C(C)C)[C@]2(C)[C@H](C)CC[C@]3(CCC(=O)[C@H]32)[C@@H](C)[C@@H]1O [Valnemulin HCl]	83.2% and 84.6%	75.3	74	74.9	80.8	80	60.7	65.5
O=C(O)c1ccccc1C(=O)Nc1ccc(-c2ccccc2)cc1 [Kartogenin]	106% and 113%	103	105	107	106	105	105	97.9
OCCOCCN1CCN(Cc2cccc(Oc3ccccc3)c2)CC1	97.6% and 99.2%	94	90	99.3	94.5	99.8	84	93.8
Cc1cc([N+](=O)[O-])ccc1NS(=O)(=O)c1cc(Cl)ccc1Cl	79.9% and 88%	86.3	96.4	92.9	92.3	90.9	93.1	97.1
c1cc(CN2CCCNCCNCCCNCC2)ccc1CN1CCCNCCNCCCNCC1 [Plerixafor]	93.9% and 99.1%	99.1	96.2	100	94.8	94.7	103	96.9
O=C(Nc1ccc2c(O)cc(S(=O)(=O)O)cc2c1)Nc1ccc2c(O)cc(S(=O)(=O)O)cc2c1 [AMI-1, free acid]	105% and 92.6%	109	100	110	103	108	109	112
C=CC(=O)Nc1cc2c(Nc3ccc(F)c(Cl)c3)ncnc2cc1OCCCN1CCOCC1 [CI-1033 (Canertinib)]	66.7% and 78.1%	61.7	52	61.5	12.8	15.9	27.6	31.4
CN(CCNCc1cn(Cc2ccc(Cl)cc2)nn1)CCNc1ccnc2cc(Cl)ccc12	2.31% and 5.3%	6.48	28.8	34.4	2.79	0.55	0.39	0.68
CO/N=C(\C(=O)N[C@@H]1C(=O)N2C(C(=O)O)=C(CSC(=O)c3ccco3)CS[C@H]12)c1csc(N)n1 [Ceftiofur]	108%	103	110	109	97	108	112	105
COC(=O)C[C@](O)(CCCC(C)(C)O)C(=O)O[C@@H]1C(OC)=C[C@]23CCCN2CCc2cc4c(cc2[C@H]13)OCO4 [Homoharringtonine]	12.4% and 19.9%	23	9.06	4.23	1.21	1.06	5.52	11.4
Cc1ccc(NC(=S)NNc2c([N+](=O)[O-])cc(C(F)(F)F)cc2[N+](=O)[O-])cc1Cl	81% and 81.3%	90.4	87.3	86.2	89.3	84.6	101	94.4

SMILES	cell viability (K562; SRSF2 genotype: SRSF2 P95H/wt)	cell viability (K562; SRSF2 genotype: SRSF2 wt/wt) [%]	cell viability (MARIMO; SRSF2 genotype: SRSF2 P95H/wt) [%]	cell viability (MARIMO; SRSF2 genotype: SRSF2 wt/wt) [%]	cell viability (MOLM14; SRSF2 genotype: SRSF2 P95H/wt) [%]	cell viability (MOLM14; SRSF2 genotype: SRSF2 wt/wt) [%]	cell viability (OCI-AML2; SRSF2 genotype: P95H/wt) [%]	cell viability (OCI-AML2; SRSF2 genotype: wt/wt) [%]
CC(C)(CO)n1cc(C(=O)c2cncc(NC(=O)Cc3ccc(Cl)cn3)c2)c2cnc(N)nc21	104%	111	115	109	64.3	76.5	107	93.4
O=Cc1ccc(O[C@@H]2O[C@H](CO)[C@@H](O)[C@@H](O)[C@H]2O)cc1 [Helicide]	99% and 102%	103	96	99.9	97.8	104	99.8	96.5
O=C1Cc2cc(CCN3CCN(c4nsc5ccccc45)CC3)c(Cl)cc2N1 [Ziprasidone hydrochloride]	87% and 98.6%	97	88.7	95.2	37.8	81.3	91.9	88.1
Oc1ccc([C@H]2COc3cc(O)ccc3C2)cc1 [Equol]	90.4% and 101%	103	99.9	104	95.2	104	92	88.4
C=C1CC[C@H]2C(=C)CC[C@H]3C(=C)C(=O)O[C@@H]3[C@@H]12 [Dehydrocostus Lactone]	25.2% and 23.9%	30.8	13.7	16.1	8.31	11.1	3.84	6.64
Nc1ccc(O)cc1 [4-Aminophenol]	63.2% and 50.9%	83.5	45.6	50	12.1	23.2	3.01	12
Cc1ccc(/C=N/NC(=O)c2ccccc2Oc2ccccc2)o1	96.8% and 102%	96.3	96.3	105	102	98.7	112	109
O=c1[nH]ccc2c(S(=O)(=O)N3CCCNCC3)cccc12 [Hydroxyfasudil (HA-1100)HCl]	95.5% and 99.7%	96.5	96.5	92.7	95.6	101	95.7	90.5
Cc1ccc(N(CC2=NCCN2)c2cccc(O)c2)cc1 [Phentolamine Mesylate]	93% and 101%	92.5	90.3	95.2	102	103	102	86.7
COc1ccc(-c2cnc3c(-c4cccc5ncccc45)cnn3c2)cc1	98.9% and 100%	92.7	104	112	93	108	90.4	91.5
CC(C)NC(=O)COc1cccc(-c2nc(Nc3ccc4[nH]ncc4c3)c3ccccc3n2)c1	73.5% and 97.8%	84.7	68.6	72.4	93.6	89.8	110	87.8
O=C(COc1cccc2c(=O)[nH]ccc12)c1ccccc1	89.7% and 93.9%	98.9	94.6	88.4	102	98.5	88	84.1
O=C(O)CCc1c[nH]c2ccccc12 [3-Indolepropionic acid]	92.7% and 95.1%	102	98.8	96.4	97.8	96.9	103	98.3
O=c1cc(N2CCOCC2)oc2c(-c3cccc4c3sc3ccccc34)cccc12	89.7% and 97.5%	88.3	93	87.3	60.5	51.9	52.5	66.4
COc1cccc2c1C(=O)c1c(O)c3c(c(O)c1C2=O)C[C@@](O)(C(=O)CO)C[C@@H]3O[C@H]1C[C@H](N)[C@H](O[C@@H]2CCCCO2)[C@H](C)O1 [Pirarubicin]	9.97% and 17.9%	15.8	5.07	2.51	0.15	0.13	0.2	0.51
CN(C)CCCn1cc(C2=C(c3c[nH]c4ccccc34)C(=O)NC2=O)c2ccccc21	91.2% and 78.4%	98.8	82.9	92	36.4	32.5	34	67.1
Cn1cnc([N+](=O)[O-])c1Sc1ncnc2[nH]cnc12 [Azathioprine (Azasan, Imuran)]	53.6% and 63.6%	34.8	82.2	87.2	85.2	81.8	87.7	92
